USP1 inh: inhibitors of human USP1/UAF1 deubiquitinase. actives 0.23% (n = 390,000). O94782. AID 743255. recombinant USP1/UAF1, Ub-Rhodamine cleavage fluorescence. Potency, µM (titrated, usually from 57.1 µM), actives largely listed as inhibitors; also: nearly all actives have a fitted effect of over 60% in size
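Step one: compound is pinned into 1nM USP1/UAF1 in HEPES pH 7.8 buffer with TCEP. Step two: 15 min room-temperature incubation. Step three: Ub-Rho (150nM final) starts cleavage, tracked by fluorescence over six one-minute reads.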
Coupling enz: counter-screen for Giardia aldolase inhibitors: coupling enzyme system | coupling enzyme system counterscreen, AmpLite Red fluorescence | activity change, negative = inhibition, % at 58.2 µM, hits read low | actives 0.67% (n = 290,000); in the data active = activity change below about -30%
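Counterscreen lacking aldolase: glyceraldehyde-3-phosphate coupling-enzyme reagent preincubated 10 min at RT with compound (at 57.5 uM final), then substrate/coupling system with AmpLite Red added; fluorescence read at 525/598 nm after 20 min RT.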
GALK inh: inhibitors of human galactokinase; P51570; Purified GALK, Kinase-Glo residual ATP luminescence; Potency, µM (top dose mostly 57.5 µM), most hits filed as inhibitors; actives 0.007% (n = 270,000); AID 1868
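The enzyme phosphorylates galactose (100 uM) using ATP (35 uM); inhibition is detected as higher residual ATP, quantified by bioluminescence after 1 h reaction at room temperature, pH 8.0.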
PLK1 PBD block: PLK1 (human) polo-box domain binding inhibition. P53350. Plk1 PBD binding of FITC phosphopeptide, fluorescence polarization. Potency, µM, usual class: inhibitors. actives 2.8% (n = 360,000). AID 720504; also: series mostly up to about 57 µM; nearly all actives have a fitted effect of over 65% in size
VDR inhibitor: blocks the human vitamin D receptor. actives 0.93% (n = 400,000). P11473. VDR-SRC2-3 peptide fluorescence polarization, 2 h. Potency, µM, actives largely listed as inhibitors
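Reagent solutions, kept cold and dark, are dispensed first; compounds are then pinned in at 23 nl, plates briefly spun, and incubated 2 h at ambient temperature. Inhibition of VDR–SRC2-3 peptide binding is read by fluorescence polarization.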
USP2a block: inhibitors of human ubiquitin-specific protease USP2a. O75604. USP2 core, Ub-CHOP2 coupled fluorogenic reporter, 485/531. Potency, µM (series often up to 38.3 µM), hits mostly inhibitors. actives 0.01% (n = 330,000). AID 463254
Target sequence (O75604 whole entry, looked up): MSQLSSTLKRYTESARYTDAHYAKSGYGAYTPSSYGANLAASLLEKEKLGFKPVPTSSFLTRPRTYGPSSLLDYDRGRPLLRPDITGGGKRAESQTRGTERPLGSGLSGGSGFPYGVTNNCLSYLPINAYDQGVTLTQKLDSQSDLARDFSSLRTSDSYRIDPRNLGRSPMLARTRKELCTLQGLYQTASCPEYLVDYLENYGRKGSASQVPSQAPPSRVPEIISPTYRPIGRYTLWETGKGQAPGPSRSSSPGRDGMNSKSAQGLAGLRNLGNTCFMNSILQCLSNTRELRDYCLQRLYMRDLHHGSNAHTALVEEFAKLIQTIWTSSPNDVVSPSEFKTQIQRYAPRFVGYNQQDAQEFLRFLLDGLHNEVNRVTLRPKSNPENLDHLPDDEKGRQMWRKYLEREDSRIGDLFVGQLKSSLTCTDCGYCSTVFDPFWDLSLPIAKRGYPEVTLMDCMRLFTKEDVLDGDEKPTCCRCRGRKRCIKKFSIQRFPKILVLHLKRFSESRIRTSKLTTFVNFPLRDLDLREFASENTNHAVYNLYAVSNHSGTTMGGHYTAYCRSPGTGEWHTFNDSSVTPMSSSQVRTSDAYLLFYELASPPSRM
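Cell-free coupled assay: 10nM USP2 core preincubated 30min RT with compound in Tris-HCl pH 8.0/CaCl2/CHAPS buffer, then 25nM Ub-CHOP2 and 25nM reporter substrate; fluorescence (Ex 485/Em 531) read after 60min RT, normalized to NEM inhibition, concentration-response curves fitted.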
Hits are given with their value; - = inactive; ? = inconclusive; . = not tested or not shown. Hits are enriched below; roughly 3.2% of the tested compounds scored in any of these assays. Unless noted, calls follow the shape of the dose curve; as a rule, active = well fitted curve in the direction sought with a large enough effect; inconclusive = small, poorly fitted or top-dose-only effect, or another doubt; inactive = no such curve, though single readings can be large; an effect the other way counts as inactive or inconclusive.

SMILES | USP1 inh | Coupling enz | GALK inh | PLK1 PBD block | VDR inhibitor | USP2a block
C=C[C@@H](C1=CC(=O)C(OC)=C(OC)C1=O)c1ccccc1 | . | -45 | . | . | 4µM | .
COc1cc(/C=C/C(=O)c2ccc(C)cc2)ccc1OCC#N | - | - | - | - | 50µM | -
Cc1ccc(NCN2C(=O)C3C4C=CC(C4)C3C2=O)cc1 (stereo unspecified) | - | - | - | 3.36µM | ? | -
O=C(Nc1ccc(F)cc1F)N1CCN(C(=O)c2ccco2)CC1 | - | - | - | - | - | -
COc1ccc(NC(=S)N(CCCN2CCC(C)CC2)Cc2cccs2)cc1Cl | - | - | - | 16.8µM | - | -
CN(N)C(=S)NCc1ccccc1 | - | - | - | - | - | -
Cc1ccc(S(=O)(=O)N2[C@@H](c3ccc(Cl)cc3)C(C(=O)O)=C[C@H]2CC2CCCC2)cc1 | - | . | . | 18.9µM | - | -
COc1ccc2cc(C(=O)C3CCCN(C(=O)c4cccnc4)C3)ccc2c1 (stereo unspecified) | - | - | - | - | - | -
CCOc1ccc(CN2CCN(Cc3ccsc3)C(CCO)C2)cc1CO (stereo unspecified) | - | - | - | - | - | -
O=C1Nc2ccccc2C(O)(C(=O)NCc2ccc3c(c2)OCO3)N1c1ccc(Cl)c(Cl)c1 (stereo unspecified) | - | - | . | - | - | -
Cc1nnc(NC(=O)CSc2nnc(CNC(=O)C34CC5CC(CC(C5)C3)C4)n2C2CCCCC2)s1 | - | - | - | - | - | -
O=C(NNc1nc2cc3c(cc2s1)OCCO3)c1ccccc1 | - | - | - | - | - | -
Cc1ccc(-c2cc(-c3ccc(Cl)cc3)c(C#N)c(N)n2)o1 | - | - | - | 21.2µM | ? | -
CCCCc1cc(=O)oc2cc(C)cc(OCC(=O)NCCN3CCOCC3)c12 | - | - | - | - | - | -
Cc1c(C(=O)N2CCN(c3ccccc3)CC2)sc2nc3n(c(=O)c12)CCC3 | - | - | - | - | - | -
CCNC(=O)C1CCN(S(=O)(=O)c2ccc(F)cc2)CC1 | - | - | - | 21.2µM | ? | -
CCOC(=O)c1nn(-c2ccccc2)c(=O)c2c(N)scc12 | 17.8µM | -45.5 | - | 2.67µM | - | -
O=C(NNc1ccc([N+](=O)[O-])cc1)c1ccccc1Cl | - | - | - | - | - | -
CC1=NN(c2ccc([N+](=O)[O-])cc2)C(=O)/C1=C\N(C)C | - | - | . | - | ? | -
CC(C)(C)OC(=O)C[C@@H]1C/C=C\C[C@H](CC(=O)N[C@H](CO)Cc2ccccc2)C(=O)N[C@H](C(C)(C)C)COC1=O | - | . | . | - | - | -
O=C(O)/C(=C\c1ccc(-c2ccccc2[N+](=O)[O-])o1)c1ccccc1 | - | - | - | 38µM | - | -
Nc1scc2c(C(=O)N/N=C/c3ccc(Cl)cc3)nn(-c3ccccc3)c(=O)c12 | ? | -47.8 | - | ? | ? | -
O=C(NC(Cc1ccccc1)C(=O)O)/C(=C/c1ccccc1)NC(=O)c1ccccc1 (stereo unspecified) | - | - | - | - | - | -
COc1ccc(NC(=O)N(C)C[C@H]2Oc3ccc(NC(=O)CCN4CCOCC4)cc3C(=O)N([C@@H](C)CO)C[C@H]2C)cc1 | 5µM | . | . | - | - | -
Cc1ccc2cc(C3C(C#N)=C(N)Oc4c3ccc3cccnc43)c(=O)[nH]c2c1 (stereo unspecified) | - | -39 | - | ? | - | -
SMILES | USP1 inh | Coupling enz | GALK inh | PLK1 PBD block | VDR inhibitor | USP2a block
CCCCC(CCCC)=N/N=C/c1c(O)n(CC)c2cc(C3=NNC(=O)CC3)ccc12 | - | - | - | - | - | -
O=C(CCC(=O)OCc1ccc(Br)cc1)Nc1ccccc1 | - | - | - | 27µM | ? | -
C/C(=N\Nc1ccc(C#N)cc1[N+](=O)[O-])c1ccc(O)cc1 | - | - | - | - | - | -
O=c1c2ccccc2sn1-c1cccc(Cl)c1 | - | . | . | 3µM | . | .
COc1ccc2c(c1O)C(=O)c1ccccc1C2=O | . | - | - | . | . | -
O=c1c2ccccc2sn1-c1ccc(S(=O)(=O)N2CCCCC2)cc1 | - | . | . | 1.3µM | - | .
COc1cc2c(cc1OC)C(c1ccc(Br)cc1)CC(=O)N2 (stereo unspecified) | - | - | - | - | - | -
O=S(=O)(CS(=O)(=O)Oc1ccccc1)Oc1ccccc1 | - | . | . | 21µM | - | .
COc1c(C2=CC(=O)N(C)C2=O)c2c(n1C)C(=O)c1ccccc1C2=O | . | -34.6 | . | . | 12.6µM | .
O=C(O)c1cccc2c1-c1ccccc1/C2=N\Nc1ccccc1 | ? | - | - | 38µM | - | -
O=C(NN1C(=O)c2ccccc2C1=O)C1CC2CCC1C2 (stereo unspecified) | - | - | - | - | - | -
FC(F)(F)c1ccccc1-c1nccc(-n2ccnc2)n1 | . | - | . | . | 45µM | .
O=C(Nc1ccc(F)cc1F)c1ccc2nc(N3CCOCC3)sc2c1 | - | - | . | - | - | -
CC(=O)Nc1nc(-c2cccc3ccccc23)cs1 | - | - | - | 3.8µM | 25µM | -
COC(=O)C1=C(C)N(Cc2ccc(C)cc2)C(=O)/C1=C\c1ccc(O)c(OC)c1 | - | - | - | - | ? | -
COc1cc(Br)c(C(=O)c2nccc3cc(OC)c(OC)cc23)cc1OC | 10µM | - | - | 6µM | - | -
COc1ccc(NC(=O)CN(c2cc(C)cc(C)c2)S(=O)(=O)c2c(C)n[nH]c2C)cc1 | - | - | - | 29.9µM | 89.1µM | -
Cc1ccc(-c2cc(-c3ccccc3)[nH]c(=S)c2C#N)cc1 | - | - | - | ? | - | -
Cc1ccc(C)c(Oc2coc3cc(OC(=O)c4cccs4)ccc3c2=O)c1 | - | . | . | 9.47µM | - | .
Cc1ccc(NS(=O)(=O)c2ccc(Br)cc2)nc1 | - | - | - | - | - | -
CCc1nnc2c(NCCc3ccc(OC)c(OC)c3)nc3ccccc3n12 | - | - | - | 27µM | ? | -
CC(C)c1ccc(CCNC(=O)CSC(=S)N2CCCC2)cc1 | - | . | . | 26.7µM | - | -
O=C(NCCOc1ccccc1)C1CCCCC1 | - | - | - | - | - | -
COc1ccccc1/C=N/NC(=O)CNC(=O)c1ccccc1 | - | - | - | - | - | -
N#Cc1ccccc1 | - | . | . | - | - | -
CCOC(=O)C1=C(C)N=c2sc(=Cc3cc(Cl)c(OCC(=O)O)c(OC)c3)c(=O)n2C1c1ccccc1Cl (stereo unspecified) | . | . | . | 27µM | . | .
Cc1ccc(Nc2c(-c3ccc(C)o3)nc3cnccn23)cc1 | - | - | - | 14.1µM | 70.8µM | -
CN(C)Cc1c[nH]c2nc[nH]c(=O)c12 | - | . | . | - | - | .

High-throughput results: PubChem, National Center for Advancing Translational Sciences (NCATS)
